Drawing on PubChem BioAssay (Tox21), this text covers Potency and outcome for seven compounds.

The target of test [1] is Peroxisome proliferator-activated receptor delta (Homo sapiens) (UniProt Q03181). The experiment in a line: qHTS assay to identify small molecule agonists of the peroxisome proliferator-activated receptor delta (PPARd) signaling pathway (AID 743212; calls by dose curve). An outline of the steps: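 Read-out: beta-lactamase FRET fluorescence after 2 h room-temperature incubation with LiveBLAzer B/G substrate. Cells were HEK293H carrying a UAS-bla reporter for PPARd, treated at 37 C with DMSO-dissolved compounds.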
Sequence of Peroxisome proliferator-activated receptor delta (Homo sapiens) (Q03181 whole entry, looked up): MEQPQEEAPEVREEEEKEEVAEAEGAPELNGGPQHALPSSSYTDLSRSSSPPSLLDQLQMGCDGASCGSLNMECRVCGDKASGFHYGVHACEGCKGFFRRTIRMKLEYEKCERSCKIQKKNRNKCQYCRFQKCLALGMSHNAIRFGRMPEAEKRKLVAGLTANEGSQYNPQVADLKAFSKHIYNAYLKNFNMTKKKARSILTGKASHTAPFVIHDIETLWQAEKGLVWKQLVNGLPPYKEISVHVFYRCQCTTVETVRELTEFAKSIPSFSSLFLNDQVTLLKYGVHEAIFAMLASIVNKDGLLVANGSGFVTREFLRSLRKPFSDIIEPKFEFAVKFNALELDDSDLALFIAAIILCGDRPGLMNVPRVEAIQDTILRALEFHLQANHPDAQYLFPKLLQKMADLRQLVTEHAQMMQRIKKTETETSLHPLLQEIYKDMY

Test [2] is described as follows: qHTS assay to identify small molecule antagonists of the peroxisome proliferator-activated receptor delta (PPARd) signaling pathway - cell viability counter screen (AID 743213). Also: nearly all actives have a fitted effect of over 50% in size. Also: potency is read from the fitted curve at half-maximal effect. The method in brief: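 HEK293H PPARd UAS-bla cells, 5 h pre-incubation, compound + L165041 300 nM final, 17 h 37 C; B/G FRET substrate 2 h RT; then CellTiter-Glo 30 min RT, luminescence.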
(In general: qHTS replaces the single test concentration by a dilution series.)

For test [3], the target named is Peroxisome proliferator-activated receptor delta (Homo sapiens) (UniProt Q03181). The experiment in a line: qHTS assay to identify small molecule antagonists of the peroxisome proliferator-activated receptor delta (PPARd) signaling pathway (AID 743215; active = well fitted inhibition curve with a large enough effect in the signal ratio in the repeat runs, not every such curve was filed as active; the % refers to the signal ratio;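 also: cells stimulated with agonist L165041 at 300 nM final during compound exposure; series mostly up to about 62 µM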). An outline of the steps: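 Agonist L165041 (300 nM final) added with compound to PPARd-bla HEK293H UAS-bla reporter cells; 17 h incubation at 37 C. Read-out: LiveBLAzer FRET substrate, 2 h at room temperature, fluorescence intensity.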

Test [4] concerns the target Bile acid receptor (Homo sapiens) (UniProt Q96RI1). Description: qHTS assay to identify small molecule antagonists of the farnesoid-X-receptor (FXR) signaling pathway (AID 743217; active = well fitted inhibition curve with a large enough effect in the signal ratio in the repeat runs, not every such curve was filed as active; the % refers to the signal ratio). The method in brief: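 Antagonist mode: chenodeoxycholic acid at 50 uM final stimulates a UAS-driven beta-lactamase reporter in HEK 293T FXR-bla cells during 16 h, 37C compound exposure. Read-out is FRET substrate fluorescence after 2 h at room temperature.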

A short description of test [5]: qHTS assay to identify small molecule agonists of the farnesoid-X-receptor (FXR) signaling pathway - cell viability counter screen (AID 743218). Also: nearly all actives have a fitted effect of over 45% in size. Also: potency is read from the fitted curve at half-maximal effect. The method in brief: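 Viability counter screen in the same wells: CellTiter-Glo luminescence, 30 min room-temperature incubation, measured after the beta-lactamase read. Cells were GeneBLAzer FXR-UAS-bla HEK 293T, compound-treated 16 h at 37C.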

Test [6] addresses Bile acid receptor (Homo sapiens) (UniProt Q96RI1). The experiment in a line: qHTS assay to identify small molecule agonists of the farnesoid-X-receptor (FXR) signaling pathway (AID 743220; active = well fitted activation curve with a large enough effect in the signal ratio in the repeat runs, not every such curve was filed as active; the % refers to the signal ratio). An outline of the steps:
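FXR-UAS-bla HEK 293T cells carrying a UAS-driven beta-lactamase reporter were plated for 5 h at 37C/5% CO2, then exposed to DMSO-dissolved Tox21 10K compounds for 16 h at 37C. A LiveBLAzer B/G FRET substrate was loaded for 2 h at room temperature before fluorescence reading.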

Test [7] in a line: qHTS assay to identify small molecule antagonists of the farnesoid-X-receptor (FXR) signaling pathway - cell viability counter screen (AID 743221; active = well fitted cell-killing curve with a large enough effect in the repeat runs, not every such curve was filed as active; also: nearly all actives have a fitted effect of over 50% in size). The method in brief: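 Quantitative HTS of the Tox21 10K library run in parallel with the beta-lactamase reporter read. HEK 293T cells carrying a UAS-driven bla reporter got compound and 50 uM CDCA (final) for 16 h; ATP-based luminescence followed.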

For test [8], the target named is Vitamin D3 receptor (Homo sapiens) (UniProt P11473). The experiment in a line: qHTS assay to identify small molecule agonists of the vitamin D receptor (VDR) signaling pathway (AID 743222; calls by dose curve). The method in brief:
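Agonist mode, beta-lactamase reporter: fluorescence from LiveBLAzer B/G FRET substrate (2 h, room temperature) read after 16 h compound treatment at 37 C of VDR-bla cells, which were pre-incubated 4 h after seeding.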

For test [9] the target is unchanged. Description: qHTS assay to identify small molecule antagonists of the vitamin D receptor (VDR) signaling pathway (AID 743223; active = well fitted inhibition curve with a large enough effect in the signal ratio in the repeat runs, not every such curve was filed as active; the % refers to the signal ratio). The method in brief:
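Fluorescence from LiveBLAzer B/G FRET substrate, read after 2 h at room temperature, reflects beta-lactamase reporter activity in VDR-bla cells treated 16 h at 37C with compounds and agonist 1alpha,25-dihydroxyvitamin D3 (3 nM final).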

The nature of test [10]: qHTS assay to identify small molecule agonists of the vitamin D receptor (VDR) signaling pathway - cell viability counter screen (AID 743224). Also: nearly all actives have a fitted effect of over 50% in size. Also: potency is read from the fitted curve at half-maximal effect. The method in brief:
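Counter screen run in the same wells as the VDR-bla reporter assay: CellTiter-Glo luminescence, 30 min at room temperature, after 16 h compound treatment at 37C of cells pre-plated for 4 h.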

Test [11] is described as follows: qHTS assay to identify small molecule antagonists of the vitamin D receptor (VDR) signaling pathway - cell viability counter screen (AID 743225). Also: nearly all actives have a fitted effect of over 50% in size. An outline of the steps: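 Cells (VDR-UAS-bla HEK 293T) are plated, rested 4 h at 37C, dosed with compound and 3 nM final 1-alpha,25-dihydroxy vitamin D3, and incubated 16 h. Viability is taken from CellTiter-Glo luminescence in the reporter wells.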

The nature of test [12]: qHTS assay to identify small molecule agonists of the NFkB signaling pathway - cell viability counter screen (AID 1159515; calls by dose curve; also: series mostly up to about 61 µM; nearly all actives have a fitted effect of over 55% in size). The method in brief:
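Read by CellTiter-Glo luminescence (30 min, room temperature) in the wells also used for the beta-lactamase FRET read. ME-180 NFkB-bla cells at 2,000 per well were plated overnight, then exposed to compound for 5 hr at 37 C.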

Test [13] can be described thus: qHTS assay to identify small molecule agonists of the endoplasmic reticulum stress response signaling pathway (AID 1159516; active = well fitted activation curve with a large enough effect in the signal ratio in the repeat runs, not every such curve was filed as active; the % refers to the signal ratio). An outline of the steps: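 Ratiometric FRET readout (405 nm excitation; 460 and 530 nm emission) of a beta-lactamase gene driven by the ER stress response element, after 2 hr substrate loading. HeLa ESRE-bla cells were seeded overnight and treated with compounds for only 5 hr at 37 C.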

A short description of test [14]: qHTS assay to identify small molecule agonists of the endoplasmic reticulum stress response signaling pathway - cell viability counter screen (AID 1159517; calls by dose curve; also: nearly all actives have a fitted effect of over 50% in size; also: potency is read from the fitted curve at half-maximal effect). The method in brief:
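Steps: seed 1,500 ESRE-bla HeLa cells per well; incubate overnight at 37 C, 5% CO2; add compounds in DMSO for 5 hr; run FRET substrate 2 hr RT; add CellTiter-Glo, wait 30 min, read luminescence.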

Test [15] is described as follows: qHTS assay to identify small molecule antagonists of the retinoid-related orphan receptor gamma (ROR-gamma) signaling pathway - cell viability counter screen (AID 1159520). Also: nearly all actives have a fitted effect of over 50% in size. Also: potency is read from the fitted curve at half-maximal effect. An outline of the steps:
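Tet-on ROR gamma CHO cells were given compounds for 2 hr, then doxycycline hyclate at 1 uM final, and incubated 16 hr at 37 C. Viability was measured as ATP content by CellTiter-Glo luminescence.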

Test [16] deals with Nuclear receptor ROR-gamma (Homo sapiens) (UniProt P51449). The experiment in a line: qHTS assay to identify small molecule antagonists of the retinoid-related orphan receptor gamma (ROR-gamma) signaling pathway (AID 1159521; also: nearly all actives have a fitted effect of over 50% in size; also: potency is read from the fitted curve at half-maximal effect). The method in brief: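 RORγ antagonism is scored from reduced reporter luminescence in Tet-on CHO cells. Induction used 1 uM final doxycycline hyclate for 16 h at 37 C, following a 2 h compound exposure.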

The nature of test [17]: qHTS assay to identify small molecule agonists of the AP-1 signaling pathway - cell viability counter screen (AID 1159525; calls by dose curve; also: nearly all actives have a fitted effect of over 55% in size). The method in brief:
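Same-well cytotoxicity counter screen of the Tox21 10K library in ME-180 cells. The readout is ATP-dependent luminescence after 5 h compound treatment. Data are normalised to DMSO and tetra n-octyl ammonium bromide controls.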

The nature of test [18]: qHTS assay to identify small molecule agonists of the AP-1 signaling pathway (AID 1159526; calls by dose curve).
For test [19], the target named is Retinoic acid receptor RXR-alpha (Homo sapiens) (UniProt P19793). The experiment in a line: qHTS assay to identify small molecule agonists of the RXR signaling pathway (AID 1159527; calls by dose curve; also: nearly all actives have a fitted effect of over 35% in size; also: potency is read from the fitted curve at half-maximal effect). The method in brief: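 qHTS of the Tox21 10K library in GeneBLAzer RXR-alpha HEK 293T cells carrying a beta-lactamase reporter […]; 16 hr treatment, 9-cis retinoic acid as agonist control, FRET read-out.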
Sequence of Retinoic acid receptor RXR-alpha (Homo sapiens) (P19793 whole entry, looked up): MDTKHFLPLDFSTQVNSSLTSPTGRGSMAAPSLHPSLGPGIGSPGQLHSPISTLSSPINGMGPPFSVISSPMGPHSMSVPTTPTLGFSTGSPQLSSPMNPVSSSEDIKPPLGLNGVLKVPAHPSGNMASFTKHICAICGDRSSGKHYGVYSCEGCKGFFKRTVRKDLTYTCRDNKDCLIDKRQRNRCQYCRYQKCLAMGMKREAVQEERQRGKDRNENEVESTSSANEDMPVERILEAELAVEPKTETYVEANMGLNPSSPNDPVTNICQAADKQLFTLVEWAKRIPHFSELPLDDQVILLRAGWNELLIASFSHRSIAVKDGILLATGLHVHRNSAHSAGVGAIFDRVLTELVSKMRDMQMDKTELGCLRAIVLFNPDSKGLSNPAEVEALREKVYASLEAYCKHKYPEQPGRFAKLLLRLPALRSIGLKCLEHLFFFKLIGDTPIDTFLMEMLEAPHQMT

Test [20] in a line: qHTS assay to identify small molecule agonists of the RXR signaling pathway - cell viability counter screen (AID 1159529). The method in brief:
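Cell viability is measured by CellTiter-Glo luminescence, 30 min at room temperature, in wells already read for beta-lactamase. Engineered HEK 293T cells (RXR-alpha-UAS-bla) are dosed 16 hr at 37 C. Tetraoctyl ammonium bromide serves as positive control.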

“And” between values parts separate entries of the source, which are not always exact repeats. Equal entries are not always repeated. Inconclusive results are not listed. Some compounds were tested as several samples or in several runs, with calls that do not always agree. The source made the active and inactive calls. Unless noted, calls follow the shape of the dose curve; as a rule, active = well fitted curve in the direction sought with a large enough effect in the repeat runs; inconclusive = weak or mixed curves; inactive = no such curve, though single readings can be large; an effect the other way counts as inactive or inconclusive.

Sequence of Bile acid receptor (Homo sapiens) (Q96RI1 whole entry, looked up): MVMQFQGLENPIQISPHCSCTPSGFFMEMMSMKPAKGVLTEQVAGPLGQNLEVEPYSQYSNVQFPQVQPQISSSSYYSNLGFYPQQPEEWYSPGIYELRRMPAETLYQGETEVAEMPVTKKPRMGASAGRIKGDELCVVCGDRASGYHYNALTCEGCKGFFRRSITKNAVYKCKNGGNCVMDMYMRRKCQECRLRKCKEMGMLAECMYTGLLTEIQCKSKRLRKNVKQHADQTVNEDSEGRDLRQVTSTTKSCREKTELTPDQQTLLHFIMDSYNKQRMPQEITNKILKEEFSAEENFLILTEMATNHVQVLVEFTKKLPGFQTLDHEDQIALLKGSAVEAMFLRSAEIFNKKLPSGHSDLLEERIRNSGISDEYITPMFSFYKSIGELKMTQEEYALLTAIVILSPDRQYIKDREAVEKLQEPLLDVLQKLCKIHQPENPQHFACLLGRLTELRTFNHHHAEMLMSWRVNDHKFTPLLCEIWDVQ
Sequence of Vitamin D3 receptor (Homo sapiens) (P11473 whole entry, looked up): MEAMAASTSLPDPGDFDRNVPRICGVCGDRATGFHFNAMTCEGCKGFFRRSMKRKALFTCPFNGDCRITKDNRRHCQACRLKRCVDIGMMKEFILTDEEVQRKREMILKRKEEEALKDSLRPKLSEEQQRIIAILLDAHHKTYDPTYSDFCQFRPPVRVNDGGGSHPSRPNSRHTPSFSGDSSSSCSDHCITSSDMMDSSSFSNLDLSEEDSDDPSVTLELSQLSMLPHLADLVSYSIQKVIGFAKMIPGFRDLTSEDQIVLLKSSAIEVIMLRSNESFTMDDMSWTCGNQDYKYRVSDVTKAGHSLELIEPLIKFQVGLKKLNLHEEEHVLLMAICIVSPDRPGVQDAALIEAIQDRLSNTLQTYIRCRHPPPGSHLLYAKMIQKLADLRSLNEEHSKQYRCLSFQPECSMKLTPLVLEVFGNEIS

With `CC(=O)N[C@@H](CS)C(=O)O`, the Potency result in [1], in test [2], in test [3], in [4], in [5] and in test [6] was “inactive” each time. The Potency result in test [7], in test [8], in [9], in [10], in test [11] and in test [12] was “inactive” in each case. Further, the Potency result in [14], in test [15], in test [16], in test [17], in test [18] and in test [19] was “inactive” each time. The Potency entry in test [20] is “inactive”. In addition, the compound was called inactive in test [13].
In the case of `Cc1scc2c1N(C(=O)CN1CCN(C)CC1)c1ccccc1NC2=O`, the Potency result in test [1], in [2], in test [3], in test [4], in [5] and in test [6] was “inactive” in each case. Further, the Potency entry in [7], in test [8], in [9], in test [10], in [12] and in test [14] was “inactive” in each case. Also, the Potency result in [15], in test [16], in test [17], in [18], in test [19] and in test [20] was “inactive” in each case. Further, the result in test [13] was inactive.
As for `CNC1(C)C2CCC(C2)C1(C)C` (stereo not given), the Potency entry in test [1], in [2], in test [3], in test [4], in test [5] and in [6] was “inactive” each time. In addition, the Potency result in [7], in test [8], in [11], in test [12], in test [14] and in test [15] was “inactive” in each case. The Potency result in test [16], in [17], in test [18], in test [19] and in [20] was “inactive” in each case. Further, in test [13], the result was inactive.
In the case of `CC(=O)Nc1ccc(C(=O)CCl)cc1`, the Potency entry in test [1], in test [3], in test [4], in test [7], in test [8] and in test [12] was “inactive” throughout. The Potency entry in test [17], in test [18] and in test [20] was “inactive” throughout. Also, the Potency result in test [2] is “inactive and 43.6 µM (active)”; in test [5] it was “inactive and 54.9 µM (active)”; in test [10] it was “inactive and 54.9 µM (active)”; in test [14], “inactive and 27.5 µM (active)”; in test [15], “inactive and 13.7 µM (active)”; in test [16] it was “inactive and 13.7 µM (active)”. In addition, the Potency in [19] is 11 µM (active). Moreover, the call in [13] was inactive.
For the compound `COC(c1ccccc1)(c1ccccc1)[C@H](Oc1nc(C)cc(C)n1)C(=O)O`, the Potency result in test [1], in test [2], in test [4], in test [5], in [6] and in [7] was “inactive” throughout. In addition, the Potency result in test [8], in [9], in test [10], in test [11], in test [12] and in test [14] was “inactive” in each case. Further, the Potency result in test [15], in test [16], in test [17], in [18], in test [19] and in [20] was “inactive” throughout. In addition, in test [13], the compound was classed as inactive.
Turning to `CC(=O)CC(C)=O`, the Potency entry in test [1], in [2], in test [5], in [7], in [10] and in test [12] was “inactive” throughout. Also, the Potency result in test [14], in [15], in test [16], in test [17], in test [18] and in test [19] was “inactive” each time. Moreover, the Potency result in test [20] was “inactive”. Also, the call in [13] was inactive.
For the compound `NNCCc1ccccc1`, the Potency entry in [1], in test [2], in test [3], in test [5], in test [7] and in test [8] was “inactive” in each case. Further, the Potency result in test [9], in test [10], in test [11], in test [12], in [14] and in test [15] was “inactive” in each case. Moreover, the Potency entry in test [16], in [17], in test [18], in [19] and in [20] was “inactive” throughout. In addition, in test [13], the result was inactive.
